In PubChem BioAssay AID1159580 (chemical genetic matrix, 2015):
“And” between values parts separate entries of the source, which are not always exact repeats. Equal entries are not always repeated. Screen size: about 5,500 compounds; about 2,000 (36%) were called active. Roughly 18% stayed inconclusive and do not appear here. Cut-off read from the data, not from the text of the source: active = normalized growth mostly below about 0.91 (no sharp cut-off); inconclusive = no clear call, values can overlap the other calls; inactive = mostly above about 0.92. The list shows a part of the results.

Experiment: chemical genetic growth profiling, strain panel (AID 1159580);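 note: tested at 20 µM; growth read once vehicle control cultures reached saturation at 30 °C; 1 = growth at the plate median or of vehicle wells; lower values mean less growth of the strain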
Conditions: S. cerevisiae deletion strains, growth OD

Measured: normalized growth

CCCCC[C@H](CC(=O)NO)C(=O)N[C@H](C(=O)N1CCC[C@H]1CO)C(C)C
inactive: locus YAL013W, strain DEP1, active compounds read low 0.979 | locus YAL021C, strain ccr4, active compounds read low 1.02 | locus YAL026C, strain drs2, active compounds read low 1.01 | locus YAL030W, strain snc1, active compounds read low 1 | locus YBL061C, strain skt5, active compounds read low 1.01 | locus YBR009C, strain hhf1, active compounds read low 1.02 | locus YBR021W, strain FUR4, active compounds read low 1.04 | locus YBR023C, strain chs3, active compounds read low 1.01 | locus YBR171W, strain sec66, active compounds read low 1.02 | locus YBR229C, strain ROT2, active compounds read low 1 | locus YBR231C, strain swc5, active compounds read low 1.02 | locus YBR279W, strain paf1, active compounds read low 1.02 | locus YCL011C, strain gbp2, active compounds read low 1.01 | locus YCL016C, strain dcc1, active compounds read low 1.01 | locus YCL029C, strain bik1, active compounds read low 1.02 | locus YCL061C, strain MRC1, active compounds read low 1.01 | locus YCL069W, strain vba3, active compounds read low 1.01 | locus YCR088W, strain abp1, active compounds read low 1.01 | locus YDL005C, strain med2, active compounds read low 1.02 | locus YDL035C, strain GPR1, active compounds read low 0.989 | locus YDL040C, strain nat1, active compounds read low 1.02 | locus YDL074C, strain BRE1, active compounds read low 1.02 | locus YDL101C, strain DUN1, active compounds read low 1.02 | locus YDL185W, strain tfp1, active compounds read low 1.01 | locus YDL192W, strain arf1, active compounds read low 1.02 | locus YDR001C, strain nth1, active compounds read low 1.01 | locus YDR069C, strain doa4, active compounds read low 1.03 | locus YDR101C, strain arx1, active compounds read low 1.03 | locus YDR137W, strain rgp1, active compounds read low 0.972 | locus YDR150W, strain NUM1, active compounds read low 1.02 | locus YDR159W, strain sac3, active compounds read low 1.03 | locus YDR162C, strain NBP2, active compounds read low 0.988 | locus YDR195W, strain ref2 1 | locus YDR297W, strain sur2, active compounds read low 1.02 | locus YDR318W, strain mcm21, active compounds read low 1.01 | locus YDR334W, strain swr1, active compounds read low 1.01 | locus YDR335W, strain msn5, active compounds read low 1.02 | locus YDR388W, active compounds read low 1.02 | locus YDR392W, strain spt3, active compounds read low 1.04 | locus YDR502C, strain sam2, active compounds read low 1 | locus YEL003W, strain gim4, active compounds read low 1.02 | locus YEL037C, strain rad23, active compounds read low 1 | locus YEL061C, strain CIN8 (second series), active compounds read low 1.01 | locus YEL061C, strain CIN8, active compounds read low 1.01 | locus YER015W, strain faa2, active compounds read low 1.02 | locus YER016W, strain bim1, active compounds read low 1.01 | locus YER110C, active compounds read low 1.03 | locus YER111C, strain swi4, active compounds read low 1.02 | locus YER155C, strain BEM2 (second series), active compounds read low 1.02 | locus YER155C, strain BEM2, active compounds read low 1.01 | locus YER167W, strain BCK2, active compounds read low 0.999 | locus YFR010W, strain ubp6, active compounds read low 1.01 | locus YGL078C, strain dbp3, active compounds read low 1.02 | locus YGL086W, strain mad1, active compounds read low 1.01 | locus YGL167C, strain pmr1, active compounds read low 1.01 | locus YGL173C, strain kem1, active compounds read low 1.03 | locus YGL227W, strain vid30, active compounds read low 1.02 | locus YGL240W, strain doc1, active compounds read low 1.03 | locus YGL248W, strain PDE1, active compounds read low 1.02 | locus YGL253W, strain hxk2, active compounds read low 1.01 | locus YGR078C, strain PAC10, active compounds read low 1.01 | locus YGR135W, strain pre9, active compounds read low 1.01 | locus YGR252W, strain gcn5, active compounds read low 1.02 | locus YHR013C, strain ard1, active compounds read low 1.03 | locus YHR027C, strain rpn1, active compounds read low 1.02 | locus YHR030C, strain SLT2, active compounds read low 1.01 and 0.992 | locus YHR079C, strain IRE1 (second series), active compounds read low 1.03 | locus YHR079C, strain IRE1, active compounds read low 0.973 | locus YHR094C, strain hxt1, active compounds read low 1.01 | locus YHR129C, strain ARP1, active compounds read low 1.02 | locus YHR142W, strain chs7, active compounds read low 1.01 | locus YHR200W, strain rpn10, active compounds read low 1.01 | locus YIL066C, strain RNR3, active compounds read low 0.999 | locus YIL073C, strain SPO22, active compounds read low 1.06 | locus YIL125W, strain kgd1, active compounds read low 1.02 | locus YIR030C, strain dcg1, active compounds read low 1.02 | locus YJL092W, strain hpr5, active compounds read low 1.01 | locus YJL095W, strain BCK1 (second series), active compounds read low 1.02 | locus YJL095W, strain BCK1, active compounds read low 1.02 and 0.977 | locus YJL115W, strain asf1, active compounds read low 1 | locus YJL129C, strain trk1, active compounds read low 1.03 | locus YJL134W, strain LCB3, active compounds read low 1.01 | locus YJL154C, strain vps35, active compounds read low 1 | locus YJL164C, strain tpk1, active compounds read low 1.03 | locus YJL166W, strain qcr8, active compounds read low 1.02 | locus YJL168C, strain set2, active compounds read low 1.01 | locus YJL187C, strain SWE1 (second series), active compounds read low 1.04 | locus YJL187C, strain SWE1, active compounds read low 1.02
